# An excerpt weighted towards active compounds, which were near 9.5% of everything screened.
# Tau FP inhib: blocks human tau fibril formation measured by polarization; K18 P301L tau heparin fibrillization, Alexa594 FP, 6 h; Potency, µM (doses to about 57.7 µM), inactives show at the highest dose activity, negative = inhibition, actives largely listed as inhibitors; AID 1468; 0.39% of 280,000 active; P10636; further: nearly all actives have a fitted effect of over 55% in size
# Target sequence (P10636 561-689 P618L limits assumed): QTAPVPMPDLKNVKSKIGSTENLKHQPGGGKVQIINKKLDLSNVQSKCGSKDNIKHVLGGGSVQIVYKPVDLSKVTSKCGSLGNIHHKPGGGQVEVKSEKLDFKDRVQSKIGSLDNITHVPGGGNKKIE
#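 FP of Alexa 594-tau after heparin (20 uM) induction. Substrate: human K18 P301L, 15 uM unlabeled, 0.24 uM labeled. Buffer 100 mM sodium acetate pH 7. 6 hr, 37 C.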
# Tau ThT inhib: tau fibrillization inhibition (ThT binding) | recombinant tau K18 P301L, heparin-induced fibrillization, ThT fluorescence | 2.1% of 270,000 active | AID 1460 | Potency, µM (top dose mostly 57.4 µM), inactives show at the highest dose activity, negative = inhibition, most hits filed as inhibitors; further: nearly all actives have a fitted effect of over 55% in size
#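 ThT emission at 510 nm, taken 1 hr after adding 30 uM dye, quantifies aggregates formed when 20 uM heparin acts on human tau K18 P301L for 6 hr at 37 C.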
# ALDH1A1 block: inhibitors of human aldehyde dehydrogenase 1A1. P00352. Purified ALDH1A1, NADH fluorescence, propionaldehyde substrate. Potency, µM (series often up to 75.3 µM), inactives show at the top dose activity, negative = inhibition, hits mostly inhibitors. 7.3% of 220,000 active. AID 1030; active means well fitted inhibition curve with a large enough effect, not every such curve was filed as active; inconclusive means small, poorly fitted or top-dose-only effect, or another doubt; inactive means no such curve, though single readings can be large or run the other way;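 further: plate controls were no enzyme wells and a reference inhibitor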
# HPGD inh: HPGD (human) dehydrogenase inhibition; AID 894; 4.3% of 150,000 active; Potency, µM, for the others: at the top dose activity change, negative = inhibition, actives largely listed as inhibitors; P15428; purified HPGD, NADH fluorescence kinetic, PGE2 substrate; active means well fitted inhibition curve with a large enough effect, not every such curve was filed as active; inconclusive means small, poorly fitted or top-dose-only effect, or another doubt; inactive means no such curve, though single readings can be large or run the other way
#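 20 nM HPGD preincubated 15 min at room temperature with compound in 50 mM Tris-HCl pH 8, 0.01% Tween 20. Started with 1 mM NAD+ and 30 uM prostaglandin E2; NADH fluorescence (360/450 nm) read 5 times over 30-s intervals, last minus first.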
# NPSR antagonist: antagonists of human neuropeptide S receptor cAMP signaling | Q6W5P4 | CHO-NPSR cells, cAMP TR-FRET, antagonist mode | Potency, µM (top dose mostly 38.3 µM), without a hit: top-dose activity change, negative = inhibition, actives largely listed as inhibitors | 1% of 220,000 active; further: nearly all actives have a fitted effect of over 50% in size
# Target sequence (Q6W5P4 whole entry, looked up): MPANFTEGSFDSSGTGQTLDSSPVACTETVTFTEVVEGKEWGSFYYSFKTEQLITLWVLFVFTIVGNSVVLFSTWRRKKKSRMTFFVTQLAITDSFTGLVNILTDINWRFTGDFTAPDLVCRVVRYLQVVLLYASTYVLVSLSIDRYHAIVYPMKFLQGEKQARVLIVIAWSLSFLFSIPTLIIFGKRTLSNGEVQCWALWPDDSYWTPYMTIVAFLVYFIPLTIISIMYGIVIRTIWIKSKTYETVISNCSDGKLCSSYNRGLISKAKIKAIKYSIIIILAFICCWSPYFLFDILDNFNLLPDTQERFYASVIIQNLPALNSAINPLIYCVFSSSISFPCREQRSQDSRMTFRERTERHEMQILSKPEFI
# Tau fluor counter: counter-screen for tau fibril formation inhibitors; 0.93% of 280,000 active; Potency, µM (titrated, usually from 57.7 µM), without a hit: at the top dose activity change, negative = decrease; AID 1463; tau K18 P301L (four-repeat tau fragment) Alexa594 fluorescence, heparin fibrillization; further: nearly all actives have a fitted effect of over 55% in size
#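 Human K18 P301L tau (15 uM unlabeled plus 0.24 uM Alexa 594-labeled, final) in 100 mM sodium acetate pH 7 was mixed with compound and 20 uM heparin and incubated 6 hr at 37 C.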
# Numbers without * were called inactive; u = inconclusive; x = not tested or not shown; [ ] = remark or other dose. Unless noted, the call rests on the fitted dose curve; in most records, active means well fitted curve in the direction sought with a large enough effect; inconclusive means small, poorly fitted or top-dose-only effect, or another doubt; inactive means no such curve, though single readings can be large; an effect the other way counts as inactive or inconclusive. Unless noted, on the % scale 0 is the no-effect control and ±100 the full control effect; potency means the concentration at half of the fitted maximal effect.
SMILES,Tau FP inhib,Tau ThT inhib,ALDH1A1 block,HPGD inh,NPSR antagonist,Tau fluor counter
CCN(CC)C(=O)CSCc1cnn(-c2ccccc2)c1-n1cccc1,-6%,u,28µM*,-12%,-30%[46.1 µM],-21%
N=c1sccn1CC(=O)Nc1cccc(Oc2ccccc2)c1,-1%,-1%,u,-10%,-2%[46.1 µM],-14%
Cc1ccccc1N1CC(O)(c2ccccc2)[N+]2=C1SCC2 (stereo not drawn),-7%,-14%,13µM*,-3%,8%,-5%
COc1ccccc1CNS(=O)(=O)c1ccc2c(c1)NC(=O)C(C)C(=O)N2 (stereo not drawn),-1%,-10%,x,x,x,-27%
CCOc1ccc(-c2c(C)nn3c(C)c(C(=O)NCCc4ccc(C)cc4)cnc23)cc1OCC,5%,u,x,x,x,-18%
Cc1cccc(-n2cc[nH]c2=S)c1C,-6%,1%,11µM*,x,13%[46.1 µM],-4%
CC(NC1CCCCC1)C(=O)NN=C(c1ccccc1)c1ccccc1 (stereo not drawn),-3%,-13%,3.5µM*,x,u,-9%
CC(=O)OCCNc1cc(Sc2nc3ccccc3[nH]2)c2nonc2c1[N+](=O)[O-],0%,0%,10%,3.2µM*,u,-2%
CCC1CCc2c(sc(NC(=O)C3c4ccccc4Oc4ccccc43)c2C(N)=O)C1 (stereo not drawn),-15%,-9%,u,u,-8%,-30%
C/C(=N\NC(=O)COc1ccccc1-c1ccccc1)c1ccc(O)cc1O,-5%,-6%,x,x,u,u
COc1ccc(OC)c(-c2noc(N3CCN(c4cccc(C)c4C)CC3)n2)c1,-3%,-18%,x,x,x,-14%
O=C(O)c1ccc(-c2ccc(/C=C3\NC(=O)N(Cc4ccc(Cl)cc4)C3=O)o2)cc1Cl,u,28µM*,u,x,-35%,-26%
O=C(CN1CCN(Cc2ccc3c(c2)OCO3)CC1)Nc1ccc2c(c1)OCCO2,12%,-1%,2%,-8%,-14%[46.1 µM],1%
N[C@H](Cc1ccc(O)c(O)c1)C(=O)O,u,16µM*,u,-23%,-5%[46.1 µM],-8%
Cc1c([N+](=O)[O-])cc(C(=O)Oc2cccc(C(=S)N3CCOCC3)c2)cc1[N+](=O)[O-],-4%,u,-8%,x,0%,u
O=[N+]([O-])c1cnc2ccccc2c1,6%,6%,10µM*,-1%,1%,5%
O=C(CSc1nnc(-c2ccccc2)o1)c1cccc([N+](=O)[O-])c1,-9%,u,x,x,x,-13%
CCN(C(=S)Nc1cccnc1)c1ccccc1,-3%,-8%,6%,x,14%,-8%
Cc1ccc(C(=O)Nc2cccc(Oc3ccccc3)c2)o1,3%,-18%,0%,20µM*,-9%[46.1 µM],u
CN1C(=O)/C(=C/c2cc(N=Nc3ccccc3)ccc2O)SC1=S,u,4.5µM*,u,-19%,-19%[46.1 µM],6.3µM*[quencher]
O=C(CCSc1ccc(Cl)cc1)Nc1cccnc1,-2%,-3%,-8%,x,-9%,-12%
CCOC(=O)c1c(/N=C/c2cc([N+](=O)[O-])ccc2O)sc(C)c1C,11%,u,20µM*,-11%,9%,u
COc1ccc(CNC(=O)Cc2c(C)c3cc4c(C)coc4c(C)c3oc2=O)cc1OC,-13%,u,x,x,x,-18%
Cc1ccc(S(=O)(=O)N(CC#N)CC#N)cc1,-3%,-2%,5%,x,-5%,-1%
NC(=O)c1c(NC(NC(=O)c2ccco2)(C(F)(F)F)C(F)(F)F)sc2c1CCCC2,-12%,u,32µM*,-6%,0%[46.1 µM],-15%
N#Cc1c(-c2ccco2)nc(SCC(=O)Nc2cccc(Cl)c2)[nH]c1=O,0%,-10%,u,18µM*,u,-21%

# Screens: PubChem BioAssay, National Center for Advancing Translational Sciences (NCATS)
